These results are taken from PubChem BioAssay (NCI).

The panel holds about 83,000 compounds, 20% with a hit somewhere; the sample as a whole holds those more often.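 In brief: 96-well plates, 48 h treatment, single concentration, percent growth endpoint.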 A number with no mark means an inactive call. The source made the active and inactive calls. The calls were made as follows: active = growth percent below 10; inactive = the rest.

What all share (test): NCI-60 one-dose screen, 48 h (100 = growth as untreated, 0 = no growth, -100 = all killed)
Common to all, as to settings: 10 µM

For assay [1], the system named is SK-MEL-2 melanoma.
The subject of assay [2] is SN12C renal.
The subject of assay [3] is UO-31 renal.
The subject of assay [4] is TK-10 renal.
For assay [5], the system named is ACHN renal.
The test system of assay [6] is CAKI-1 renal.
In assay [7] the test system is A498 renal.
For assay [8], the system named is CCRF-CEM leukemia.
Assay [9] relates to MOLT-4 leukemia.

`Cc1ccc2nc(-c3ccc(OCC(=O)N=Nc4c(O)[nH]c5ccccc45)cc3)[nH]c2c1`: the growth was 104% in [1]; 57.3% in assay [2]; 96.1% in [3]; 103% in [4]; 95.6% in assay [5]; 93.4% in [6]. Further, the growth in assay [7] was 93.2%; in [8], 9.27% (active); in [9] it was 39.6%.
For the compound `COc1ccc(/C=C2\CCC3C(CCCC34OCCO4)C2=O)cc1` (stereo not given), the growth was 88.4% in [1]; 96.8% in assay [2]; 80.5% in assay [3]; 95.3% in [4]; 93.6% in [5]; 80.2% in [6]. The growth was 106% in assay [7], 79.1% in assay [8] and 78.2% in assay [9].
Consider `Nc1c(CNCc2nnn(Cc3ccccc3)c2N)nnn1Cc1ccccc1`, for which the growth is 103% in assay [1]; 99% in assay [2]; 86.5% in [3]; 102% in [4]; 99.6% in [5]; 101% in [6]. In addition, the values for the growth in assay [7], in [8] and in [9] were 98.4%, 95.4% and 102%, respectively.
Turning to `COc1cc2c3c(cccc3c1)C(=O)N(CCN1CCCC1)C2=O`, the growth in assay [1] was -8.39% (active); in [2], 29.7%; in [3] it was -3.17% (active); in assay [4], -6.26% (active); in assay [5], 7.6% (active); in [6], 14.2%. For the same compound, the growth in [7] was -22.1% (active); in assay [8], 18.9%; in assay [9] it was 4.5% (active).
For the compound `CC(C)C[C@H](NC(=O)CCn1ccc2ccccc2c1=O)B(O)O`, the growth in assay [1] is 63.8%; in assay [2] it was 63.7%; in assay [3], 57.3%; in [4], 12.8%; in assay [5], 28.6%; in assay [6], 45.6%. In addition, the growth was 7.69% (active) in [7], 12% in assay [8] and 5.52% (active) in assay [9].
As to `COc1cc(CSc2nc3ccc(Cl)cc3c(=O)n2-c2ccccc2)cc(OC)c1OC`, the growth is 77.5% in assay [1]; 76% in assay [2]; 47.8% in assay [3]; 97.7% in assay [4]; 78.9% in assay [5]; 73.9% in assay [6]. Further, the figures for the growth in assay [7], in [8] and in assay [9] were 81.7%, 95.1% and 69.8%, respectively.
As to `COc1ccc(CSc2nc3cc(OC)c(OC)cc3c(=O)n2-c2ccc(OC)cc2OC)cc1`, the growth in assay [1] is 91.5%; in assay [2], 90.1%; in [3], 55.4%; in assay [4] it was 108%; in assay [5], 94%; in assay [6], 68.7%. The figures for the growth in [7], in [8] and in assay [9] were 58.6%, 92.7% and 79.4%, respectively.
Turning to `O=C1/C(=C/c2ccc([N+](=O)[O-])s2)Oc2ccc(Cl)cc21`, the growth is -53.7% (active) in assay [1]; -54.3% (active) in assay [2]; -89.4% (active) in assay [3]; -32.7% (active) in assay [4]; -71.1% (active) in [5]; -29.9% (active) in [6]. For the same compound, the growth in [7] is 9.57% (active); in assay [8], 2.86% (active); in assay [9], -15.7% (active).
Consider `CCC(O)c1ccc(Br)cc1NC(=O)c1cccc(Cl)c1` (stereo not given), for which the growth in [1] is 34%; in [2], 18.7%; in assay [3], -11.6% (active); in assay [4], 41.9%; in [5], 15.6%; in [6], 7.99% (active). The growth is 25.3% in assay [7], 6.46% (active) in [8] and 10.1% in assay [9].
With `CCOC(=O)c1sc(Nc2ncccn2)nc1-c1ccccn1`, the growth was 60.4% in [1]; 92% in [2]; 62.4% in assay [3]; 102% in assay [4]; 88.4% in assay [5]; 57.2% in assay [6]. For the same compound, the growth in assay [7] was 90.2%; in assay [8], 46.2%; in assay [9], 73.1%.
As for `COc1cc(-c2nc3ccc(C)cc3[nH]2)ccc1OCc1nnc(-c2ccc(CC(C)C)cc2)o1`, the growth in assay [1] is 97.3%; in assay [2], 92%; in [3], 77.8%; in assay [4], 119%; in assay [5], 107%; in assay [6], 95.1%. The growth is 81.8% in assay [7], 80.3% in assay [8] and 82.4% in [9].
On to `Cc1nc(Nc2nc3ccccc3o2)nc(-c2cccc([N+](=O)[O-])c2)c1C(=O)Nc1ccc(F)c(Cl)c1`, for which the growth in assay [1] is -33.7% (active); in [2], 7.04% (active); in assay [3] it was 11.3%; in assay [4] it was 8.62% (active); in [5] it was 12.9%; in assay [6] it was 9.69% (active). For the same compound, the growth in assay [7] was -37.2% (active); in [8] it was 22.8%; in [9], -23.7% (active).
Turning to `Cn1c([N+](=O)[O-])cnc1/C=C1\Oc2ccc(Br)cc2C1=O`, the growth in [1] is -49% (active); in assay [2] it was -2.34% (active); in [3], -38.4% (active); in assay [4], -33.3% (active); in [5], -41.6% (active); in [6] it was -21.6% (active). In addition, the growth was -29.7% (active) in assay [7], 5.39% (active) in [8] and -14.1% (active) in assay [9].
Consider `COc1cc(-c2cc(-c3cc(OC)c(OC)c(OC)c3)nc3nc(N)[nH]c(=O)c23)ccc1Oc1ccnc2cc(Cl)ccc12`, for which the growth in assay [1] was 29.2%; in [2], 31.3%; in assay [3] it was 46.3%; in assay [4] it was 92.9%; in assay [5] it was 48.4%; in assay [6], 38.7%. For the same compound, the growth was 84.9% in [7], 18.2% in assay [8] and 17.7% in [9].
Regarding `FC(F)(F)c1ccc(-c2nc(-c3nc4cc(Cl)c(Cl)cc4[nH]3)c3ccccn23)cc1`, the growth in [1] was 68.6%; in [2] it was 84.4%; in assay [3] it was 58.5%; in assay [4] it was 16.7%; in assay [5] it was 63.6%; in assay [6], 83.9%. Also, the growth in [7] is 38.5%; in [8], 81.6%; in [9], 63.5%.
